From PubChem BioAssay (EPA / NIEHS) come the findings set out here.

Several values for one entry are separate records, joined by “and”; a condition that tells them apart may be missing. Equal entries are not always repeated. Records with an inconclusive call do not appear. The source holds several records for some structures; these can differ, active in one and inactive in another. Activity calls are given as the source filed them. The calls were made as follows: active = hit-call score of the fitted dose curve at least 0.9, where 1 is the maximum; inconclusive = response in the unintended direction; inactive = score below 0.9.

Test [1] has as its target human Sirtuin 2 (SIRT2), SIRT2 (gene 22933) (UniProt Q8IXJ6). Description: NVS_ENZ_hSIRT2: NovaScreen (NVS) Enzymatic Assay for human Sirtuin 2 (SIRT2) (AID 2283217). In short, it runs like this:
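Cell-free recombinant human SIRT2, fluorescent substrate with product separated by electrophoretic mobility shift, 1 hr. Screened in duplicate at 25 uM; hits rerun singly in concentration-response up to 50 uM, relative to DMSO.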

Test [2] has as its target human Sirtuin 1 (SIRT1), SIRT1 (gene 23411) (UniProt Q96EB6). Description: NVS_ENZ_hSIRT1: NovaScreen (NVS) Enzymatic Assay for human Sirtuin 1 (SIRT1) (AID 2283219). In short, it runs like this:
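Cell-free recombinant SIRT1 with a fluorescent substrate; substrate and product separated by electrophoretic mobility shift and read by fluorescence intensity, 1 h after dosing. Primary screen at 25 uM in duplicate; hits re-run in concentration-response up to 50 uM, relative to DMSO.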

For test [3], the target named is human Sirtuin 3 (SIRT3), SIRT3 (gene 23410) (UniProt Q9NTG7). Description: NVS_ENZ_hSIRT3: NovaScreen (NVS) Enzymatic Assay for human Sirtuin 3 (SIRT3) (AID 2283222). Summed up: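 Cell-free enzyme assay with recombinant protein and fluorescent substrate, product separated by electrophoretic mobility shift; read 1 hour after dosing. Screened in duplicate at 25 uM, then singleton concentration-response up to 50 uM; loss of signal versus DMSO.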

The target of test [4] is human SRC Proto-Oncogene, Non-receptor Tyrosine Kinase (SRC), SRC (gene 6714) (UniProt P12931). Description: NVS_ENZ_hSRC: NovaScreen (NVS) Enzymatic Assay for human SRC Proto-Oncogene, Non-receptor Tyrosine Kinase (SRC) (AID 2283223). In short, it runs like this:
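Cell-free kinase activity assay with fluorescent substrate, product separated by electrophoretic mobility shift, read 1 h after dosing. Duplicate single point at 25 uM, then concentration-response up to 50 uM; loss of signal versus DMSO.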

Test [5] has as its target human Tropomyosin Receptor Kinase A (TRKA), NTRK1 (gene 4914) (UniProt P04629). Description: NVS_ENZ_hTrkA: NovaScreen (NVS) Enzymatic Assay for human Tropomyosin Receptor Kinase A (TRKA) (AID 2283224). In short, it runs like this:
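Recombinant human TrkA activity read after 1 h by fluorescence with electrophoretic mobility shift separating substrate and product. Primary screen in duplicate at 25 uM; actives were rerun in concentration-response up to 50 uM. Loss of signal versus DMSO.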

Test [6] has as its target human Vascular Endothelial Growth Factor Receptor 1 (VEGFR1), FLT1 (gene 2321) (UniProt P17948). Description: NVS_ENZ_hVEGFR1: NovaScreen (NVS) Enzymatic Assay for human Vascular Endothelial Growth Factor Receptor 1 (VEGFR1) (AID 2283226). In short, it runs like this: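 Cell-free assay of recombinant human VEGFR1 kinase with substrate, measured 1 h after dosing; fluorescence with electrophoretic mobility-shift separation of substrate and product, referenced to DMSO; primary screen at 25 uM in duplicate, actives then run in concentration series.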

The target of test [7] is rabbit Imidazoline 2 Central (I2C), CKB (gene 100009085) (UniProt P00567). Description: NVS_ENZ_rabI2C: NovaScreen (NVS) Enzymatic Assay for rabbit Imidazoline 2 Central (I2C) (AID 2283228). In short, it runs like this:
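Rabbit brain membranes, cell-free; readout by filter-based scintillation counting 1.5 hours after dosing, loss of signal vs DMSO. Initial duplicate test at 25 uM, then concentration-response with 50 uM top concentration.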

Test [8] has as its target human Vascular Endothelial Growth Factor Receptor 3 (VEGFR3), FLT4 (gene 2324) (UniProt P35916). Description: NVS_ENZ_hVEGFR3: NovaScreen (NVS) Enzymatic Assay for human Vascular Endothelial Growth Factor Receptor 3 (VEGFR3) (AID 2283229). In short, it runs like this:
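Cell-free recombinant VEGFR3 kinase reaction with fluorescent substrate, read 1 h after dosing by electrophoretic mobility shift separation of substrate and product. Single-concentration duplicate screen at 25 uM, then concentration-response up to 50 uM; loss of activity versus DMSO.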

For test [9], the target named is human Vascular Endothelial Growth Factor Receptor 2 (VEGFR2), KDR (gene 3791) (UniProt P35968). Description: NVS_ENZ_hVEGFR2: NovaScreen (NVS) Enzymatic Assay for human Vascular Endothelial Growth Factor Receptor 2 (VEGFR2) (AID 2283230). In short, it runs like this: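 Cell-free recombinant VEGFR2 kinase, fluorescent substrate with electrophoretic mobility-shift separation; read 1 h after dosing. Screened at 25 uM in duplicate, hits to concentration-response up to 50 uM; loss-of-signal versus DMSO.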

For test [10], the target named is sheep Cyclooxygenase-2 (Cox2), PTGS2 (gene 443460) (UniProt P79208). Description: NVS_ENZ_oCOX2: NovaScreen (NVS) Enzymatic Assay for sheep Cyclooxygenase-2 (Cox2) (AID 2283231). In short, it runs like this: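 Compounds were first run at 25 uM in duplicate against tissue-extracted ovine COX-2; those passing a preset inhibition threshold went to singleton concentration-response testing with a 50 uM maximum. Read-out: absorbance at 0.66 hour.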

Test [11] deals with rat Catechol-O-Methyl Transferase (COMT), Comt (gene 24267) (UniProt P22734). Description: NVS_ENZ_rCOMT: NovaScreen (NVS) Enzymatic Assay for rat Catechol-O-Methyl Transferase (COMT) (AID 2283235). In short, it runs like this: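 Cell-free enzyme activity with protein extracted from rat dorsal striatum, measured by HPLC with absorbance detection. Compounds screened at 25 uM in duplicate; actives then run in concentration-response up to 50 uM, loss of signal versus DMSO.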

Test [12] concerns the target sheep Cyclooxygenase-1 (Cox1), PTGS1 (gene 443551) (UniProt P05979). Description: NVS_ENZ_oCOX1: NovaScreen (NVS) Enzymatic Assay for sheep Cyclooxygenase-1 (Cox1) (AID 2283239).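 Also: actives reduce cyclooxygenase activity so potencies are for inhibitors.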 Summed up: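 Cell-free colorimetric assay of enzyme activity in a native extract of ovine seminal vesicles. Absorbance was read 0.66 hour after compound addition. Loss of signal relative to the DMSO negative control was scored, with actives from the 25 uM duplicate primary screen retested in concentration series.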

The target of test [13] is human Serotonin, 5-Hydroxytryptamine Receptor 2A (5HT2A), HTR2A (gene 3356) (UniProt P28223). Description: NVS_GPCR_h5HT2A: NovaScreen (NVS) G Protein-Coupled Receptor Assay for human Serotonin, 5-Hydroxytryptamine Receptor 2A (5HT2A) (AID 2283249). In short, it runs like this: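 Human cortex membranes, cell-free radioligand binding; filter-based scintillation read 1.5 h after dosing. Duplicate screen at 25 uM first; displacement of specific binding (loss of signal) versus DMSO.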

In test [14] the test system is guinea pig Leukotriene B4 Receptor (LTB4), gene 100379538. Description: NVS_GPCR_gLTB4: NovaScreen (NVS) G Protein-Coupled Receptor Assay for guinea pig Leukotriene B4 Receptor (LTB4) (AID 2283247). In short, it runs like this:
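Radioligand displacement on guinea pig spleen membranes, filter-based scintillation counting 2 h after dosing. Primary duplicate single point at 25 uM; hits over threshold (e.g. 30% inhibition) run in concentration-response up to 50 uM, DMSO baseline.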

The target of test [15] is rat Constitutive Nitric Oxide Synthase (CNOS), Nos1 (gene 24598) (UniProt P29476). Description: NVS_ENZ_rCNOS: NovaScreen (NVS) Enzymatic Assay for rat Constitutive Nitric Oxide Synthase (CNOS) (AID 2283236). Summed up: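 Enzyme activity in rat brain membrane preparation, read 1 h after dosing by filter-based radiometric scintillation counting. Primary screen in duplicate at 25 uM; actives (e.g., ≥30% inhibition) then run in concentration-response up to 50 uM.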
Chain of rat Constitutive Nitric Oxide Synthase (CNOS), Nos1 (gene 24598) (P29476 whole entry, looked up): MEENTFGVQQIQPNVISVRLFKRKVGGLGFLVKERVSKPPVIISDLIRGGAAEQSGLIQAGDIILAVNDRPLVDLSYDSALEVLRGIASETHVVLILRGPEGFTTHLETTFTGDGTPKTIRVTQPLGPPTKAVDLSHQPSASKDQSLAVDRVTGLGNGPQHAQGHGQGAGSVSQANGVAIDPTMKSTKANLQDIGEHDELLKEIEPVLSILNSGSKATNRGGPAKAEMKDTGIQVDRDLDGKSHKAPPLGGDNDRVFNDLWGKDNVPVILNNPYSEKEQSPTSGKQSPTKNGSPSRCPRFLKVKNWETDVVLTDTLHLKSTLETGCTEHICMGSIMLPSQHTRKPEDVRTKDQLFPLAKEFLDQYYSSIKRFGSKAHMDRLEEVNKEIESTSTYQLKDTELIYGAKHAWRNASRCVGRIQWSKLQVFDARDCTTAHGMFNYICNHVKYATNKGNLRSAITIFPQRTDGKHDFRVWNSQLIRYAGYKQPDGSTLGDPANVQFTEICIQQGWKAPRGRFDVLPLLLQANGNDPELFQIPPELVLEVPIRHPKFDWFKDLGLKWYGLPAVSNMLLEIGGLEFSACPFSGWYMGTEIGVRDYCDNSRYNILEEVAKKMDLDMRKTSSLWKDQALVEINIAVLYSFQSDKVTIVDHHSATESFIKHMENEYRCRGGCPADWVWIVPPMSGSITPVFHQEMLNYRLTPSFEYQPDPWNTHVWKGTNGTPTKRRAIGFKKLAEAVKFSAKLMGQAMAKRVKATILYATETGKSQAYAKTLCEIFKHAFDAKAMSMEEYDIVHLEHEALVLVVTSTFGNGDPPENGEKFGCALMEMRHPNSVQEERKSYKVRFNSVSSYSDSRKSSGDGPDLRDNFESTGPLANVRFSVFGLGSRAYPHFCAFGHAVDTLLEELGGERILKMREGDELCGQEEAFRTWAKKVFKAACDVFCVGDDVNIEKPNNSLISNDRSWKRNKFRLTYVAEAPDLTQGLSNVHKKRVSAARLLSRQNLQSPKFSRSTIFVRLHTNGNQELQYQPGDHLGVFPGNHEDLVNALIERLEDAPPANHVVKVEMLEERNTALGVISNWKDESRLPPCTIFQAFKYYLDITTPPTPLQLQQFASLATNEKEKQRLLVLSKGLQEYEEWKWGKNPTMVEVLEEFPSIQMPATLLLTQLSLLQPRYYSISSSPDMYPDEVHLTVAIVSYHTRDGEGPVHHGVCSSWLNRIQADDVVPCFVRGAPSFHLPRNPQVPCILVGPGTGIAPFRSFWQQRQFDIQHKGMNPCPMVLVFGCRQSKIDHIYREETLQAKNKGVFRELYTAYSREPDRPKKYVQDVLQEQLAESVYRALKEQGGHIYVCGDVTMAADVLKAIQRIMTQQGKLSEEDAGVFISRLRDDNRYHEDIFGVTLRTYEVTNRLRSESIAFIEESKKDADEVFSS

Test [16] has as its target Adenosine receptor A1 (Bos taurus) (UniProt P28190). Description: NVS_GPCR_bAdoR_NonSelective: NovaScreen (NVS) G Protein-Coupled Receptor Assay for bovine Adenosine Receptor (AdoR), Non-selective Binding (AID 2283244). In short, it runs like this: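 Bovine striatal membranes, radioligand displacement binding, 1 h after dosing, filter-based scintillation counting. Screened in duplicate at 25 uM, then concentration-response up to 50 uM; loss of specific binding relative to DMSO.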

Test [17] deals with guinea pig Leukotriene D4 Receptor (LTD4), CYSLTR1 (gene 100135514) (UniProt Q2NNR5). Description: NVS_GPCR_gLTD4: NovaScreen (NVS) G Protein-Coupled Receptor Assay for guinea pig Leukotriene D4 Receptor (LTD4) (AID 2283248). Summed up: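 Radioligand displacement on guinea pig lung membranes, 1 h incubation, filtration and scintillation counting; DMSO as negative control. Duplicate 25 uM primary screen, then singleton concentration-response up to 50 uM.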

Chain of human Sirtuin 2 (SIRT2), SIRT2 (gene 22933) (Q8IXJ6 whole entry, looked up): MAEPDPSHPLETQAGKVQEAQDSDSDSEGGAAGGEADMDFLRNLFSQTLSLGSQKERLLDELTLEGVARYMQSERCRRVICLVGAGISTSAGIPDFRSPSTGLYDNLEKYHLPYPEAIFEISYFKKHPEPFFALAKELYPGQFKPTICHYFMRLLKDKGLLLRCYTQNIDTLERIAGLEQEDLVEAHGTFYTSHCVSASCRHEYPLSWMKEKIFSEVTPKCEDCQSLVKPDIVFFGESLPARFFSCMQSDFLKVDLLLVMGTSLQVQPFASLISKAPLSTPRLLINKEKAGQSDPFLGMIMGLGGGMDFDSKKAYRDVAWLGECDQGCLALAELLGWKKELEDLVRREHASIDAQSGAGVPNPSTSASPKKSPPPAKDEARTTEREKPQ
Chain of human Sirtuin 1 (SIRT1), SIRT1 (gene 23411) (Q96EB6 whole entry, looked up): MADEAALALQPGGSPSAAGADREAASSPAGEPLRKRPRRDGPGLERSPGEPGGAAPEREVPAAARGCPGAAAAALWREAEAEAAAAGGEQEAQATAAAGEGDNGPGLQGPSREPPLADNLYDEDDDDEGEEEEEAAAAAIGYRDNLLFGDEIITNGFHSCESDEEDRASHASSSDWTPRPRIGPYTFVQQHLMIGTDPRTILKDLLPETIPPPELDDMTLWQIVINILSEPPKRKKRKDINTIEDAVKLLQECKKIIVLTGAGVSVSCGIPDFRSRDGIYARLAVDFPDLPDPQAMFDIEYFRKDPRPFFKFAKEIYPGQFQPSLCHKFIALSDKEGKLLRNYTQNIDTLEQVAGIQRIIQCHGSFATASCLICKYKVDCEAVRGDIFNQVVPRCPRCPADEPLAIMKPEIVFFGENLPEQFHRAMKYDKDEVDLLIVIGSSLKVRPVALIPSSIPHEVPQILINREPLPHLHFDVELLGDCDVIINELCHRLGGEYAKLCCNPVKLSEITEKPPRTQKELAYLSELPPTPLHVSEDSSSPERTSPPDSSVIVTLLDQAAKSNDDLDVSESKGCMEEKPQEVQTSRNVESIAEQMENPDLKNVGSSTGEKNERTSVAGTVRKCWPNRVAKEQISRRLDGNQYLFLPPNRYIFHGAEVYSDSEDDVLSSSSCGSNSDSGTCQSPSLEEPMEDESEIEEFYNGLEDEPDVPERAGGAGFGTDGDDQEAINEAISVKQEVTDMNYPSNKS
Chain of rabbit Imidazoline 2 Central (I2C), CKB (gene 100009085) (P00567 whole entry, looked up): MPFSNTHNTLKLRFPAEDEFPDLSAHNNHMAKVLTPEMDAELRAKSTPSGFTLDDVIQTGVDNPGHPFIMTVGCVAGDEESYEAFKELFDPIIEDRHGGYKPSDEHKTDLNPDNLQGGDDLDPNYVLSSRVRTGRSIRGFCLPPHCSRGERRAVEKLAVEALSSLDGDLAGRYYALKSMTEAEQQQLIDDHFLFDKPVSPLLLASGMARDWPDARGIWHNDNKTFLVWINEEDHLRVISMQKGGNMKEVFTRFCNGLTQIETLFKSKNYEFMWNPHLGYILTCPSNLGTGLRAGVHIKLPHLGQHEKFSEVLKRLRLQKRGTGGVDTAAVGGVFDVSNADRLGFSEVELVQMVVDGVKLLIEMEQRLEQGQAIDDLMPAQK
Chain of human Vascular Endothelial Growth Factor Receptor 3 (VEGFR3), FLT4 (gene 2324) (P35916 whole entry, looked up): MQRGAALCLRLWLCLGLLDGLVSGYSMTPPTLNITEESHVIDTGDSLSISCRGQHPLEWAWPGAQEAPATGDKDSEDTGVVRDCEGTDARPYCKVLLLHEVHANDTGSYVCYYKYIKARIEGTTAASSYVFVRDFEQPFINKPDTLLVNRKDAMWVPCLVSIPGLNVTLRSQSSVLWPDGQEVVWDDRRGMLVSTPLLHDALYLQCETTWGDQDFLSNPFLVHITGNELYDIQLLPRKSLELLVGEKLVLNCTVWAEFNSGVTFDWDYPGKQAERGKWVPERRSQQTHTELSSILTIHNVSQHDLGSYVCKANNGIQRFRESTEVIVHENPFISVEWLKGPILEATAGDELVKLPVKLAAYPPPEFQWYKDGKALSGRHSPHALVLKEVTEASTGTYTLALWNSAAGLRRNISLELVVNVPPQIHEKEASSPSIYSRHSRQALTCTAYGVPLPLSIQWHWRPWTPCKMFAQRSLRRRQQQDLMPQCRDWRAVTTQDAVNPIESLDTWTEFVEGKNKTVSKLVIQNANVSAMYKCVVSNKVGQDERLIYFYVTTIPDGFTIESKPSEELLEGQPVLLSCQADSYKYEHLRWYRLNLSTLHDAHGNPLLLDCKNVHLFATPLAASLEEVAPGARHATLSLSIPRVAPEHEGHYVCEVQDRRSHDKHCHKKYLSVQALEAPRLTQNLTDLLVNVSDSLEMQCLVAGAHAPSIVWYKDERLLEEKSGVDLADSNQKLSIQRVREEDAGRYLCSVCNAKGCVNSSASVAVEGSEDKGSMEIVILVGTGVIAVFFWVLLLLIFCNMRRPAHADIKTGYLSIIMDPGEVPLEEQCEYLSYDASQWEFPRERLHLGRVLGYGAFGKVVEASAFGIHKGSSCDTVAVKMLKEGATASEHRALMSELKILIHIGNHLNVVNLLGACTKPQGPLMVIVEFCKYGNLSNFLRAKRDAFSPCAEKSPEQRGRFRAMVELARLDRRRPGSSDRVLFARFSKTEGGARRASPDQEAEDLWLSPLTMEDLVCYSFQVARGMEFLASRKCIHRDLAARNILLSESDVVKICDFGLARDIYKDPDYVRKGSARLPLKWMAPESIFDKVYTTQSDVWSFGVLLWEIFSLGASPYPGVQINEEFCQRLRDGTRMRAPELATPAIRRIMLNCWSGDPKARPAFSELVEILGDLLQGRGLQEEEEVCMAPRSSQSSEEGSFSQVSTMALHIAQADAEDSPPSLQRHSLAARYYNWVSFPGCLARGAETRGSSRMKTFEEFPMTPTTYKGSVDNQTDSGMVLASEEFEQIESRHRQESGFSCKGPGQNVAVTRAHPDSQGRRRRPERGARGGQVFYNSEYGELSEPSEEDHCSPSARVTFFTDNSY
Chain of human Tropomyosin Receptor Kinase A (TRKA), NTRK1 (gene 4914) (P04629 whole entry, looked up): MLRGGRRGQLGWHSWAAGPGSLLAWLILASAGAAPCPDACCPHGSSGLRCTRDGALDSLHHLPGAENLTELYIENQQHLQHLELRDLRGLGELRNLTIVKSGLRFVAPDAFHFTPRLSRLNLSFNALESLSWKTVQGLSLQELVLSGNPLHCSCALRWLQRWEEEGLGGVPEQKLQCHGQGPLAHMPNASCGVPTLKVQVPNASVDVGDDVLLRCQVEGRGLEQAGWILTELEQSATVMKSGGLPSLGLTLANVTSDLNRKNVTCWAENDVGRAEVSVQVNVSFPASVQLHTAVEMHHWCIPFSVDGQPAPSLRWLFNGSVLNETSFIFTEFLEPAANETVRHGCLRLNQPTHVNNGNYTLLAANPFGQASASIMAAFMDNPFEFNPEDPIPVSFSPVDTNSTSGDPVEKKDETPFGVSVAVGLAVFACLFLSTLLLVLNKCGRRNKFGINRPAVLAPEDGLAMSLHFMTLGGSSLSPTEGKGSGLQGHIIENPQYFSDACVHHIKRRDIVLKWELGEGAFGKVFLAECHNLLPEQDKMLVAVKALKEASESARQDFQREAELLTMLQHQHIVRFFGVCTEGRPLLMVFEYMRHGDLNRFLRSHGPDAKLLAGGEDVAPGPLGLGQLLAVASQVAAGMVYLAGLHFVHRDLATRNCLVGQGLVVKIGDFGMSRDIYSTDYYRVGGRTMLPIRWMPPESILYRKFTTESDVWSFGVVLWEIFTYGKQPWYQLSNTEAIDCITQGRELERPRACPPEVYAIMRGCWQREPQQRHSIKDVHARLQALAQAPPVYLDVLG

A word on the AC50: it is the concentration giving half of the maximal activity seen. In the case of `S=C(S)NCCNC(=S)S.[Mn+2].[S-]C([S-])=NCCN=C([S-])[S-].[Zn+2]`, the AC50 in test [1] was 4.58 µM (active); in test [2], 3.63 µM (active) and 4.01 µM (active) and 3.03 µM (active); in test [3], 25 µM (active); in [4], 1.47 µM (active); in [5], 22.1 µM (active); in test [6], 7.01 µM (active). Moreover, the concentration at half-maximal activity (AC50) is 1.34 µM (active) in test [7]; 2.42 µM (active) and 1.31 µM (active) in test [8]; 4.23 µM (active) and 3.35 µM (active) in test [9]; 12.5 µM (active) in [10]; 21.1 µM (active) in test [11]. Further, the result in [1], in test [3], in test [6], in [7], in test [12] and in [13] was inactive.

On to `CC(C)(c1ccc(O)cc1)c1ccc(O)cc1`, for which the compound was classed as inactive in test [2], in [6], in [8], in test [9], in [10] and in [12]. Further, the AC50 in test [5] is 15.4 µM (active).

For `C[C@]12C[C@H](O)[C@H]3[C@@H](CCC4=CC(=O)CC[C@@]43C)[C@@H]1CC[C@@H]2C(=O)CO`, the compound was called inactive in test [10], in [12] and in test [14].

As for `COC(=O)c1ccc(CNS(C)(=O)=O)cc1S(=O)(=O)NC(=O)Nc1nc(OC)cc(OC)n1`, the AC50 in test [15] is 7.99 µM (active).

For `CCNc1nc(N)nc(Cl)n1`, the result in test [16] and in [17] was inactive.

With `c1ccc2[nH]c(-c3cscn3)nc2c1`, the results for the AC50 in test [4], in test [5] and in test [7] were 25 µM (active), 8.41 µM (active) and 4.07 µM (active), respectively.

As to `CC(C)CCCCCCc1ccc(O)cc1`, the result in test [2] and in test [5] was inactive.

`CC1(C)C(C=C(Cl)Cl)C1C(=O)OCc1cccc(Oc2ccccc2)c1` (stereo not drawn): the call in [1] was inactive.

For `N#CSCSc1nc2ccccc2s1`, the AC50 in [2] is 10.7 µM (active); in test [15], 6.64 µM (active). Further, the outcome in test [9], in test [12] and in [13] was inactive.

For `CCCCC(CC)CN1C(=O)C2C3C=CC(C3)C2C1=O` (stereo not drawn), the call in test [7] was inactive.

`CCOC(=O)C(C)Oc1ccc(Oc2nc3ccc(Cl)cc3o2)cc1` (stereo not drawn): the compound was called inactive in [15].
